Here are results for 36 compounds from PubChem BioAssay (NCI).

“And” between values parts separate entries of the source, which are not always exact repeats. Equal entries are not always repeated. The panel holds about 83,000 compounds, 20% with a hit somewhere; the sample as a whole holds those more often.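 Compound tested at a single concentration for 48 hours in 96-well plates; a percent growth value below 10 was scored as active.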 The source made the active and inactive calls.

The first assay concerns NCI-H23 lung. Briefly: NCI-60 one-dose screen, 48 h (100 = growth as untreated, 0 = no growth, -100 = all killed). Particulars: 0.0025 µM. How it is done:
Growth inhibition of the NCI-H23 human Non-Small Cell Lung tumor cell line is measured as a screen for anti-cancer activity. Cells are grown in 96 well plates and exposed to the test compound for 48 hours. Compounds are tested at a single concentration, which is 10^-5 M for most compounds. The reported endpoint is percent growth (GI% or GIPRCNT), where numbers from 0 - 100% represent growth inhibition, and numbers from -100% - 0 represent cell death. For example, a value of 40 represents 60% growth inhibition. A value of 0 means no net growth occurred over the course of the experiment. A value of -40 indicates 40% of cells at the beginning of the experiment died by the end of the experiment. A value of -100 means all cells are dead at the end of the experiment.
NCI-60 Human Tumor Cell Lines Screen was performed using the standard one-dose NCI protocol, which is described in more detail at https://dtp.cancer.gov/discovery_development/nci-60/default.htm.
Compounds with GIPRCNT values below 10 were considered active. Activity score was based on GIPRCNT using the following formula: […]
Score is 0 for GIPRCNT values of 100 or above, 50 for GIPRCNT values of 0, and 100 for GIPRCNT values of -100.
For the compound `COc1cccc2c1C(=O)c1c(O)c3c(c(O)c1C2=O)C[C@@](O)(C(=O)CO)C[C@@H]3OC1CC(N)C(O)C(C)O1` (stereo not given in full), the growth was 90% (inactive).

The same assay, now with this note: 1 µM.
Take `COc1cccc2c1C(=O)c1c(O)c3c(c(O)c1C2=O)C[C@@](O)(C(=O)CO)C[C@@H]3OC1CC(N)C(O)C(C)O1` (stereo not given in full): the growth is 28.2% (inactive).

Still in this assay, the particulars now being: 2.5 µM.
Regarding `COc1cccc2c1C(=O)c1c(O)c3c(c(O)c1C2=O)C[C@@](O)(C(=O)CO)C[C@@H]3OC1CC(N)C(O)C(C)O1` (stereo not given in full), the growth was 33.1% (inactive).

The same assay, now with this note: 10 µM.
In the case of `COc1cccc2c1C(=O)c1c(O)c3c(c(O)c1C2=O)C[C@@](O)(C(=O)CO)C[C@@H]3OC1CC(N)C(O)C(C)O1` (stereo not given in full), the growth is 33.3% (inactive). On the same count and under the same terms, the result for `CSC1SCC2C(=O)N(C)C(C(C)C)C(=O)OCC(NC(=O)c3cnc4ccccc4n3)C(=O)NC(C)C(=O)N(C)C1C(=O)N(C)C(C(C)C)C(=O)OCC(NC(=O)c1cnc3ccccc3n1)C(=O)NC(C)C(=O)N2C` (stereo not given) reads -28.2% (active); that for `CCCCCC(C)c1ccc(O)c(C)c1` (stereo not given), 104% (inactive). `CCCCCCCCCCCCSC(=NC)NC`: the growth was 35.4% (inactive) and 54.9% (inactive).

On to `COc1ccc(CC(=O)c2ccc(O)cc2O)cc1`, for which the growth is 104% (inactive). On the same count and under the same terms, next, `COC1OCC(O)C(O)C1O` (stereo not given): 98.3% (inactive). As to `CCCC1CCC(=C2C(=O)CCC2=O)O1` (stereo not given), the growth was 102% (inactive) and 98.7% (inactive). Regarding `O=C(Nc1ccc(C(=O)O)c(O)c1)c1ccccc1`, the growth was 104% (inactive) and 97.9% (inactive). Consider `NNc1c2ccccc2nc2ccccc12`, for which the growth is 47.4% (inactive). Still for that read-out and setting: next, `Nc1c2ccccc2nc2ccccc12`: 11.5% (inactive) and 41.9% (inactive) and 38.5% (inactive). Consider `COC(=O)C1=COC(C)C2C[n+]3ccc4c([nH]c5ccccc54)c3CC12` (stereo not given), for which the growth was 103% (inactive) and 88.6% (inactive).

Turning to `CS(=O)(=O)OC1CC(n2ccc(=O)[nH]c2=O)OC1COC(c1ccccc1)(c1ccccc1)c1ccccc1` (stereo not given), the growth was 106% (inactive). `CCCCCCCCCCSC(=N)N`: the growth is 87.4% (inactive).

Regarding `Cc1cc(O)c(C(C)C)cc1Cl`, the growth was 106% (inactive). Take `Cc1nc(N=C(N)N)nc2ccc3ccccc3c12`: the growth is 27.6% (inactive). As for `Clc1ccc(/C=C/c2ccccn2)c(Cl)c1`, the growth was 93.7% (inactive).

Turning to `O=C1C=CC(=CC=C2C=CN(CCCCCCCCCCCO)C=C2)C=C1`, the growth was 20% (inactive). As for `CC(C)(C)CC(C)(C)c1ccc(OCCO)cc1`, the growth is 106% (inactive). In the case of `CN1CCN(CCCN2c3ccccc3Sc3ccc(C(F)(F)F)cc32)CC1`, the growth was 69.9% (inactive).

As for `NNc1ccc2ccccc2c1`, the growth was 87.9% (inactive) and 94.4% (inactive).

With `CC(=O)Nc1cc(C)ccc1C`, the growth was 95.1% (inactive). With `CCCCCCCCCCCCCCCCCCOCC(COP(=O)([O-])OCC[N+](C)(C)C)OC` (stereo not given), the growth was 89.1% (inactive). As for `O=[N+]([O-])C1=C(c2ccccc2)SC=C(c2ccccc2)S1`, the growth was 79.3% (inactive). With `O=C(/C=C/c1ccccn1)c1ccccc1`, the growth is 83.8% (inactive).

Turning to `Clc1cc(Cl)c(Cl)nn1`, the growth was 105% (inactive). As for `Oc1ccc(N=Nc2ccccn2)c(O)c1`, the growth is 29.2% (inactive). On the same count and under the same terms, next, `OCC1OC(n2cnc3c(=S)nc[nH]c32)C(O)C1O` (stereo not given): 104% (inactive) and 71.8% (inactive); `O=C(C(=Cc1ccccc1)C(=O)c1ccccc1)c1ccccc1`: 66.7% (inactive) and 95.2% (inactive). On the same count and under the same terms, next, `COc1cccc2c1C(=O)c1c(O)c3c(c(O)c1C2=O)C[C@@](O)(C(C)=O)C[C@@H]3OC1CC(N)C(O)C(C)O1` (stereo not given in full): -40.5% (active); `N=S(c1ccccc1[N+](=O)[O-])c1ccccc1[N+](=O)[O-]`: 83.9% (inactive). For the compound `CCO/C=C1\SC(=S)N(c2cccc(O)c2)C1=O`, the growth was 106% (inactive). Still for that read-out and setting: next, `COc1c(O)cc2oc3cc(O)c(CC=C(C)C)c(O)c3c(=O)c2c1CC=C(C)C`: 54.6% (inactive); `O=c1ccn(C2CC(O)C(COC(c3ccccc3)(c3ccccc3)c3ccccc3)O2)c(=O)[nH]1` (stereo not given): 101% (inactive); `OC(CN1CCCC2CCCCC21)c1cc2ccccc2c2ccccc12` (stereo not given): 12.6% (inactive). Consider `CC[N+](CC)=c1ccc2nc3c(cc(N)c4ccccc43)oc-2c1`, for which the growth was -41.8% (active). For `CCC(C)(C)c1cc(O)c(C(C)(C)CC)cc1O`, the growth was 38.5% (inactive).

Still in this assay, the particulars now being: 100 µM.
Take `O=c1ccn(C2CC(O)C(COC(c3ccccc3)(c3ccccc3)c3ccccc3)O2)c(=O)[nH]1` (stereo not given): the growth is 69.2% (inactive).
